Compound activity: PubChem, several laboratories
Only some compounds are listed: those with a hit (about 1% of all), similar ones and a draw of the others.
NPR2 activator – GC-B (human) receptor activation. activation, % at 10 µM. HEK293-GC-B cells, CNP EC30, cGMP TR-FRET; 0% at EC30 CNP, 100% saturating CNP. P20594. actives 0.11% (n = 370,000);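 active = activation at 10 µM reaching about 35% in either raw or pattern-adjusted values, limit read from the data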
Target sequence (P20594 whole entry, looked up): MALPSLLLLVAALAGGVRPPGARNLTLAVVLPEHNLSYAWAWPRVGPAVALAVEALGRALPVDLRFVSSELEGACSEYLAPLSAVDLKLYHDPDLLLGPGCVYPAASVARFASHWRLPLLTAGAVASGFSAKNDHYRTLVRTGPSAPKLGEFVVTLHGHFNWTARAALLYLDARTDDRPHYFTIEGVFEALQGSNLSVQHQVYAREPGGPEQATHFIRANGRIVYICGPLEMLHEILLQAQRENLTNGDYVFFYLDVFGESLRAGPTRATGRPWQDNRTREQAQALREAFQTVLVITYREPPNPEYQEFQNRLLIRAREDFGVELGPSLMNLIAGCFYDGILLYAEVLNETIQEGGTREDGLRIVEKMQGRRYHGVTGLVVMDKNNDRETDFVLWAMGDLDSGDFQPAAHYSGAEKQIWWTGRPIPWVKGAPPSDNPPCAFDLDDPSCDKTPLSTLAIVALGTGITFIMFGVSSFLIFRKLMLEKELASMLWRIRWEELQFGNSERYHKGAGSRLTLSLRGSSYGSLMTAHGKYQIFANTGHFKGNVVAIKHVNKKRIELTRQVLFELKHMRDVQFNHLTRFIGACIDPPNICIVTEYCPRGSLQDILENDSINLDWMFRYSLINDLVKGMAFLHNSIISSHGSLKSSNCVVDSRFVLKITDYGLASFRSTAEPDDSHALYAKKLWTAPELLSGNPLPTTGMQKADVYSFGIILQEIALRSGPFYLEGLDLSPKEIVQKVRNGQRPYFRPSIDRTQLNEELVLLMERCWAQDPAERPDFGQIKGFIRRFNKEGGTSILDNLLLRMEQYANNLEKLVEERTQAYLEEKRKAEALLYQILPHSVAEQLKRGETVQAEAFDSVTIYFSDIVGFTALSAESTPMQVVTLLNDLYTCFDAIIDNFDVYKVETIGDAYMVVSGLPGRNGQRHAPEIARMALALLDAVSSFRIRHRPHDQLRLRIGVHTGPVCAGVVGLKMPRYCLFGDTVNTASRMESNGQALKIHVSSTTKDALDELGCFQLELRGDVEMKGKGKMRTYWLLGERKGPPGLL
HSV replic up – increases HSV replication in cells; HSV replication augmentation in cells, fold increase; maximum fold increase; actives 0.005% (n = 220,000); AID 1956; in the data active = maximum fold increase above about 1.5; tested in PC3 cells
TAG inh – reduces triacylglycerol accumulation in H9c2 cells; actives 0.66% (n = 230,000); Nile Red lipid (TAG) fluorescence; cells loaded with 200 µM oleic acid; inhibition, % at 12.5 µM;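 active = pattern-corrected inhibition of lipid staining of at least 50% with the nuclear-stain viability signal not falling by more than 50%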
Bfl-1 A1 inh – inhibitors of the anti-apoptotic protein A1, read as caspase activation; caspase activation, % (concentration not given with the values); actives 0.066% (n = 330,000); MEF A1-2A-BIM cells, Caspase-Glo 3/7 luminescence, 3 h; percent of clofoctol response, vehicle zero;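 active = over half of replicate activation scores above 10%, or exactly half above 10 with the replicate mean above 10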
Efflux pump mplx – inhibitors of Candida antifungal efflux pumps expressed in yeast. AID 485275. inhibition, % at 10 µM. S. cerevisiae Candida pump triplex, Nile Red efflux. actives 0.44% (n = 330,000);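 active = plate passing quality check with inhibition over a set limit, or well fluorescence over plate mean plus 4 SD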;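 also: Nile Red retained in pooled yeast measured as flow cytometry median fluorescence; higher means more Nile Red kept so more efflux inhibition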
GC-A act – GC-A (human) enzyme activation. P16066. HEK293 GC-A cells, cGMP TR-FRET, EC30 ANP; 0% at EC30 ANP, 100% saturating ANP. activation, % at 10 µM. actives 0.14% (n = 370,000); in the data active = activation above about 40%
H9c2 TAG conf – triacylglycerol accumulation inhibition, confirmation; shares compounds with TAG inh; H9c2 lipid accumulation, Nile Red fluorescence; cells loaded with 200 µM oleic acid; inhibition, % at 12.5 µM; actives 71% (n = 990); AID 651629;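 active = mean inhibition across replicates of 40% or more; inactive = mean inhibition below 40%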
Of the large screens only hits and unclear results are named; the others gave an inactive call (follow-up assays come after a bar, where shown).

N#CCN1C(=S)N=C(Nc2cccc(Cl)c2)C12CCCCC2	none
COC(=O)c1cc(C(=O)N2CCN(c3ccccc3OC)CC2)cc([N+](=O)[O-])c1	TAG inh 50.9 | H9c2 TAG conf 84.7
C[C@H](CO)N1C[C@H](C)[C@@H](CN(C)S(=O)(=O)c2cccs2)Oc2ccc(NC(=O)Nc3ccc4c(c3)OCO4)cc2C1=O	none (no result: HSV replic up)
Cc1ccc(NC(=O)COC(=O)c2ccc3c(c2)NC(=O)C2CCCN32)cc1 (centres undefined)	TAG inh 66 | H9c2 TAG conf inactive
Cn1c(COc2ccccc2)nnc1SCC(=O)Nc1ccc(OCc2ccccc2)cc1	none (no result: HSV replic up, TAG inh, Bfl-1 A1 inh, Efflux pump mplx)
CSc1cc(-c2ccc(Cl)cc2)n(Cc2ccccc2)c(=O)c1C#N	TAG inh 64.1 | H9c2 TAG conf inactive
N#CC(C#N)=c1ccc2c(c1)N1C(c3ccccc3)=CC(c3ccccc3)C3CCCCC31N=2 (centres undefined)	TAG inh 89 | H9c2 TAG conf 119
OCCN1CCN(CC(O)COc2ccc(C34CC5CC(CC(C5)C3)C4)cc2)CC1 (centres undefined)	TAG inh 63.4 | H9c2 TAG conf inactive
COc1ccc(-c2nn(-c3ccccc3)cc2/C=C/C(=O)OCC(=O)Nc2ccccc2C#N)cc1	TAG inh 67.2, Bfl-1 A1 inh 23.9 | H9c2 TAG conf 76.8
CCOC(=O)c1[nH]c2ccc(OCC)cc2c1NC(=O)CN1CCN(c2ccccc2)CC1	TAG inh 58 | H9c2 TAG conf 41
COC(=O)[C@]12C[C@H](CC(=O)NCC3CCCCC3)C(=O)N(Cc3cccc4ccccc34)C1=C[C@H](C(C)C)O[C@@H]2C1CC1	none (no result: HSV replic up, TAG inh, Bfl-1 A1 inh, Efflux pump mplx)
Cc1ccnc(N2CCC(C(=O)Nc3ccc(Oc4ccccc4)cc3)CC2)n1	TAG inh 52.4 (no result: HSV replic up) | H9c2 TAG conf inactive
Cc1ccc(NC(=O)CCS(=O)(=O)c2ccccc2)c(C)c1	none (no result: HSV replic up, TAG inh, Bfl-1 A1 inh, Efflux pump mplx)
COc1ccc2c(c1)c(CC(=O)Nc1ccc(C)cc1)c(C)n2C(=O)c1ccc(Cl)cc1	TAG inh 61 | H9c2 TAG conf 50
N#Cc1nc(COc2ccc(Cl)cc2Cl)oc1N1CCN(c2ccccc2)CC1	none (no result: TAG inh)
S=C(NCC1CCCCC1)OC1CCC12CCC(c1ccccc1)CC2 (centres undefined)	none (no result: HSV replic up, TAG inh, Bfl-1 A1 inh, Efflux pump mplx)
CCOC(=O)c1cc(-c2ccccc2)sc1NC(=O)COC(=O)c1ccc(Cl)c(S(N)(=O)=O)c1	none (no result: NPR2 activator, GC-A act)
Cc1ccc(Cn2cc(COC(=O)N3CCCC3)nn2)cc1	none (no result: HSV replic up, TAG inh, Bfl-1 A1 inh, Efflux pump mplx)
CCO[C@@H]1OC(C(=O)NCc2nc3ccccc3[nH]2)=C[C@H](c2cn(C(C)=O)c3ccccc23)[C@H]1CCCO	TAG inh 53 | H9c2 TAG conf inactive
C/C(=C\CNc1ncnc2nc[nH]c12)CO	none (no result: TAG inh)
COc1cc(C#Cc2c(-c3cncn3C)n(C)c3ccc(-c4ccc5cc[nH]c5c4)cc23)cc(OC)c1	TAG inh 82 (no result: HSV replic up) | H9c2 TAG conf 74
CN1C(=CC=C2C=C(I)C(=O)C(I)=C2)C(C)(C)c2ccccc21	none (no result: HSV replic up, Bfl-1 A1 inh, Efflux pump mplx)
C/C(=N\Nc1cc(N2CCOCC2)nc(C)n1)c1ccc(F)cc1	TAG inh 52 (no result: HSV replic up) | H9c2 TAG conf inactive
CN(C)CCNC=C(C(=O)Nc1ccc(Cl)cc1Cl)C(=O)Nc1ccc(Cl)cc1Cl	TAG inh 102 | H9c2 TAG conf 92
Cn1cc(-c2cccc3[nH]cc(-c4ccccc4)c23)c2ccccc21	none (no result: HSV replic up, TAG inh, Bfl-1 A1 inh, Efflux pump mplx)
O=C1CC(N2CCOCC2)=NC(=O)N1c1ccc(Br)cc1	none (no result: HSV replic up, TAG inh, Bfl-1 A1 inh, Efflux pump mplx)
O=C(CCN1CCC(c2ccccc2)C1)c1ccc2c(c1)OCCO2 (centres undefined)	none (no result: Bfl-1 A1 inh)
C=C(C)c1cccc(C(C)(C)NC(=O)N2CCC(C(N)=O)CC2)c1	TAG inh 59 | H9c2 TAG conf inactive
O=C(Nc1ccc(S(=O)(=O)N2CCOCC2)cc1)c1ccc([N+](=O)[O-])s1	TAG inh 94 (no result: HSV replic up) | H9c2 TAG conf 89
C[C@H](O)[C@@H]1CN2CCc3c([nH]c4ccc(-c5ccc6c(c5)OCO6)cc34)[C@@H]2C[C@@H]1N(C)C(=O)Nc1cc(Cl)cc(Cl)c1	TAG inh 70 (no result: HSV replic up, Bfl-1 A1 inh, Efflux pump mplx) | H9c2 TAG conf 89
O=C(Nc1ccc(/C=C/c2nc3ccccc3o2)cc1)c1c(F)cccc1F	TAG inh 54 | H9c2 TAG conf 55
Cc1nc2ccccc2n1CCC(=O)O	none
CCOC(=O)c1[nH]c2ccc(OCC)cc2c1NC(=O)CN1CCC2(CC1)OCCO2	none (no result: TAG inh)
C[C@@H]1CCN(C2CC2)S(=O)(=O)c2c(cccc2N2CCC[C@@H]2CO)O1	none (no result: HSV replic up, TAG inh, Bfl-1 A1 inh, Efflux pump mplx)
CCC(C)[C@H](NC(=O)[C@H](Cc1ccccc1)NC(=O)OC(C)(C)C)C(=O)NCc1ccccc1Br (some centres undefined)	none (no result: HSV replic up, TAG inh, Bfl-1 A1 inh, Efflux pump mplx)
O=C(NCCc1ccccc1)OCc1cn(-c2cccc(C(F)(F)F)c2)nn1	none (no result: HSV replic up, TAG inh, Bfl-1 A1 inh, Efflux pump mplx)
CCCCOc1ccccc1NC(=O)Cn1c(-c2nonc2N)nc2ccccc21	TAG inh 72.8 | H9c2 TAG conf 64.0
CCOc1ccc(CCNC(=O)CN2CCN(Cc3ccccc3C)C2=O)cc1OCC	TAG inh 59.5 | H9c2 TAG conf 53.9
Cc1cccc(-c2ccc3[nH]c4c(c3c2)CCN2C[C@@H]([C@H](C)O)[C@@H](N(C)C(=O)Nc3ccc(F)cc3)C[C@@H]42)c1	TAG inh 50 (no result: HSV replic up, Bfl-1 A1 inh, Efflux pump mplx) | H9c2 TAG conf 48
COc1ccc(Nc2oc(-c3ccc(Cl)cc3)nc2C#N)cc1	TAG inh 54 | H9c2 TAG conf 52
CCc1ccc(/C=N/NC(=O)c2cc(-c3ccccc3OC)nc3ccccc23)s1	none
Cc1ccc(-n2c(COc3ccccc3)nnc2SCC(=O)Nc2ccc3c(c2)OCO3)cc1	none (no result: HSV replic up, TAG inh, Bfl-1 A1 inh, Efflux pump mplx)
Cc1ccc(NC(=O)CSc2nc3ccc(Nc4nc(N5CCOCC5)nc(N5CCOCC5)n4)cc3s2)cc1	TAG inh 84, Bfl-1 A1 inh 10 (no result: HSV replic up) | H9c2 TAG conf 86
CCC(C)NCC(=O)Nc1ccc(-c2nc3cc(NC(=O)CNC(C)CC)ccc3o2)cc1 (centres undefined)	TAG inh 53.2 | H9c2 TAG conf inactive
Cc1nn(-c2cccc(Cl)c2)c2nc(-c3ccncc3)cc(C(=O)N3CCOCC3)c12	TAG inh 52.6 | H9c2 TAG conf 52.5
COc1cccc(N2CCN(CC(=O)NCc3ccco3)CC2)c1	none (no result: HSV replic up, TAG inh, Bfl-1 A1 inh, Efflux pump mplx)
